Results published in PubChem BioAssay (EPA / NIEHS).
Some compounds were tested as several samples or in several runs, with calls that do not always agree. The source made the active and inactive calls. Rule for the calls: active = hit-call score of the fitted dose curve at least 0.9, where 1 is the maximum; inactive = score below 0.9.

test: CCTE_Shafer_MEA_acute_per_network_burst_spike_number_std: CCTE's Neural Acute Assay for Standard Deviation of Number of Spikes in a Network Burst, Shafer Lab (AID 2284020);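 note: fitted for decrease in spike-number SD versus DMSO so actives lower it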
Experimental: CCTE_Shafer_MEA_acute assay is conducted using Axion Biosystems 48 well microelectrode array (MEA) plates and Maestro recording system. Each well of the MEA plate contains a grid of 16 microelectrodes embedded in the culture surface. Electrically active cells, such as neurons, can be cultured over the electrodes, and electrical activity in these cells can be recorded extracellularly. The spontaneous firing of neurons is captured from each electrode on a microsecond timescale providing both temporally and spatially precise data. […] The CCTE_Shafer_MEA_acute assay uses primary cultures of rat cortical neurons. As these cultures mature over time, neural networks develop functional activity and form cohesive networks in which electrical activity can be highly coordinated. Baseline 40-minute recordings are made on days post-plating 13 or 15, followed by a secondary 40-minute recording after chemical exposure.CCTE_Shafer_MEA_acute_per_network_burst_spike_number_std is a component of the CCTE_Shafer_MEA_acute assay. It measures the standard deviation of the number of spikes (action potential firings) in a network burst (temporally-clustered group of spikes across multiple electrodes) during a recording in a microelectrode array (MEA) using Axion Biosystems Maestro 768 channel amplifier with the AxIS adaptive spike detector. The recordings before and after chemical treatment are used to calculate a percent change in the standard deviation of the number of spikes in network bursts in each well.Data from the assay component CCTE_Shafer_MEA_acute_burst_spike_number_std was analyzed into 1 assay endpoint. This assay endpoint, CCTE_Shafer_MEA_acute_burst_spike_number_std, was analyzed in the negative analysis fitting direction relative to DMSO as the negative control and baseline of activity. Using a type of functional reporter, gain or loss-of-signal activity can be used to understand electrical activity.
Spontaneous activity in the cortical cultures was recorded using an Axion Biosystems Maestro 768 channel amplifier and Axion Integrated Studios (AxIS) v1.8 (or later) software. The amplifier recorded from all channels simultaneously (gain = 1200 x; sampling rate = 12.5 kHz/channel): raw signals were filtered with a Butterworth band-pass filter (300-5000 Hz), which filters out slower local field potentials leaving only fast potentials, i.e., "spikes", arising from extracellular currents associated with action potentials (Pine 2006; Wheeler and Nam 2011). On-line spike detection of filtered signals was conducted with the AxIS adaptive spike detector, using a threshold of 8x the root mean squared (rms) noise on each channel. Any electrodes with rms noise levels greater than 5 uV were grounded (e.g., no data were recorded). Once grounded, an electrode was grounded for the duration of the experiment. All recordings were conducted at 37 C. Wells were deemed usable if on the day of the exposure >/= 10 electrodes were active (defined as >/= 5 spikes/min). On DIV 13 or 15, a minimum of three wells from one cortical culture preparation were treated with each compound (0.03-40 uM). Prior to recording baseline activity, each mwMEA plate was placed in the Maestro at 37 C and allowed to sit for 20 min while firing rates stabilized. Baseline activity (40 min) was recorded before the addition of each compound. An additional 40 min of spontaneous activity was recorded in the presence of each compound. Changes in network parameters relative to baseline were assessed following compound treatment.

SMILES | outcome | AC50
CC[C@H](c1ccc(O)cc1)[C@@H](CC)c1ccc(O)cc1 | inactive | –
CN1CCC[C@H]1c1cccnc1 | inactive | –
CN1CCN(c2ccccc2/C=C2\SCCN(c3ccc(Cl)c(Cl)c3)C2=O)CC1 | inactive | –
CCc1ccc(CCOc2ccc(CC3SC(=O)NC3=O)cc2)nc1 (configuration not stated) | inactive | –
CCC(=C(c1ccc(O)cc1)c1ccc(OCCN(C)C)cc1)c1ccccc1 | – | 23.8 µM (active)
O=C(O)c1ccccc1C(c1ccc(O)cc1)c1ccc(O)cc1 | inactive | –
O=c1c(-c2ccc(O)cc2)coc2cc(O)ccc12 | inactive | –
CCCCCCCCCCCCc1ccccc1S(=O)(=O)O | inactive | –
CC(=O)NC1(c2cccc(F)c2)CCN(CC[C@@]2(c3ccc(Cl)c(Cl)c3)CN(c3ccccc3)C(=O)CO2)CC1 | inactive | –
Oc1cc2ccccc2c2ccccc12 | inactive | –
CCCOc1sc(C(=O)N2CCC(c3cc(CN)ccc3F)CC2)c(C)c1Br | inactive | –
CN(C)C=O | inactive | –
NC(=O)N(O)[C@@H]1C=C[C@H](Oc2cccc(Oc3ccc(F)cc3)c2)C1 | – | 10 µM (active)
CC#C[C@]1(O)CC[C@H]2[C@@H]3CCC4=CC(=O)CCC4=C3[C@@H](c3ccc(N(C)C)cc3)C[C@@]21C | inactive | 9.84 µM (active)
CC(C)(C)c1cc(C(C)(C)C)c(O)c(C(C)(C)C)c1 | inactive | –
OCCC(F)(F)C(F)(F)C(F)(F)C(F)(F)C(F)(F)C(F)(F)C(F)(F)C(F)(F)F | inactive | –
CC(C)CCCCCCOC(=O)CCCCC(=O)OCCCCCCC(C)C | inactive | –
CCCCCCCCCCCCCCCS(=O)(=O)Oc1ccccc1 | inactive | –
OC1CCC(C2CCCCC2)CC1 (configuration not stated) | inactive | –
Cc1cc(CCN2CCN(c3nsc4ccccc34)CC2)cc2c1NC(=O)CC2(C)C | – | 7.3 µM (active)
CCCCCCCCCCCCN1CCCC1=O | inactive | –
